Source: PubChem BioAssay AID1851 (National Center for Advancing Translational Sciences (NCATS), 2009)
The whole screen tested about 16,000 compounds, of which about 5,700 (36%) were called active. Roughly 24% stayed inconclusive and do not appear here. The list shows a part of the results. Unmarked numbers belong to inactive results. Calls come from the whole dose curve; as a rule, active = well fitted curve in the direction sought with a large enough effect; inconclusive = small, poorly fitted or top-dose-only effect, or effect the other way; inactive = no such curve, though single readings can be large or run the other way.

Target: Cytochrome P450 1A2 (Homo sapiens) (UniProt P05177)
Assay: Cytochrome panel assay with activity outcomes
Details: recombinant CYP, pro-luciferin dealkylation, luminescence, p450-cyp1a2; series mostly up to 57.1 µM; activity, negative = inhibition: at the top concentration
% is set by controls: 0 for no effect and ±100 for the full control effect.

Chain of Cytochrome P450 1A2 (Homo sapiens) (P05177 whole entry, looked up): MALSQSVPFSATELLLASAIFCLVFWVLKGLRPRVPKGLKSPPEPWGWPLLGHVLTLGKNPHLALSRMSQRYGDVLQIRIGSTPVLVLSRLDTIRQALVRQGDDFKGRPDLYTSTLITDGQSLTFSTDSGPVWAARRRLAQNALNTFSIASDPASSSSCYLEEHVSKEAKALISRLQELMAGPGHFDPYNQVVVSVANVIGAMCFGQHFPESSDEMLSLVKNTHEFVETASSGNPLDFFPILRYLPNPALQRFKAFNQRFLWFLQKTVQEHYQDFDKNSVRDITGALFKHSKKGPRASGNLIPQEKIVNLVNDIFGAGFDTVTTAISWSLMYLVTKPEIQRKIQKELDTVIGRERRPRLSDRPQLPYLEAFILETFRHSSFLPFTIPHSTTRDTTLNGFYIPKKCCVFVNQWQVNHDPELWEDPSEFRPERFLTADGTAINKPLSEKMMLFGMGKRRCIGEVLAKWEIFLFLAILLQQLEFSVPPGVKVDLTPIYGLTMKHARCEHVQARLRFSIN

Structure (SMILES) | activity, negative = inhibition | AC50
CCOC(=O)c1nn(-c2ccccc2)c(-c2ccccc2)c1C(=O)c1ccccc1 | -14.5% | –
Cc1sc(NC(=O)c2ccco2)c(C(c2cccnc2)N2CCCC2)c1C (stereo unspecified) | – | 14.1 µM (active)
C[C@@H](CSC(=N)N)C(N)=O | -6.57% [at 2.29 µM] | –
O=c1cnc2cnc(N3CCOCC3)nc2n1C1CC1 | – | 6.31 µM (active)
COCC(=O)N1CCC2(CCCN(C(=O)Nc3ccc(OC)cc3)C2)CC1 | -12% | –
CCCCn1nc2cc(C(=O)NCCCCc3ccccc3)ccc2c1OCC | 6.46% | –
CCOc1nc(NCCN2CCOCC2)nc(Nc2ccc(C)cc2)n1 | -28% | –
Cn1cc(/C=C2/SC(=O)N(CC(=O)Nc3ccc4c(c3)OCO4)C2=O)c2ccccc21 | -19.1% | –
Cc1ccc(N(C(=O)Cn2nnc(-c3ccc(F)cc3)n2)C(CC(C)C)C(=O)NCC2CCCO2)cc1 (stereo unspecified) | -2.51% | –
CCCN1CCN(C(=O)CN2C(=O)CC(C)(C)S(=O)(=O)c3ccccc32)CC1 | -7.7% | –
O=C(Cn1cnc([N+](=O)[O-])n1)N/N=C/c1ccccc1O | – | 4.47 µM (active)
Cc1ccccc1NC(=O)/C(=C/c1ccccc1)c1ccccc1 | – | 5.01 µM (active)
O=C(Nn1cnc2ccccc2c1=O)c1ccc(F)cc1Cl | -11.4% | –
COc1ccc(/C(O)=C(\C#N)c2nc3ccccc3n2C)cc1OC | – | 5.01 µM (active)
CCOc1ccc(OCCOc2ncnc3ccccc23)cc1 | – | 12.6 µM (active)
O=c1c(-c2ccccc2)nc2cnc(N3CCOCC3)nc2n1-c1ccccc1 | – | 12.6 µM (active)
CC(C)CCNC(=S)NC1CCCC1 | – | 14.1 µM (active)
COC(=O)c1ccccc1NC(=O)c1ccc(Cn2cc(Cl)cn2)o1 | – | 1.58 µM (active)
CCOc1ccc(CC(=O)C2C(=O)CCCC2=O)cc1OCC | – | 10 µM (active)
COC(=O)CC1C(=O)NCCN1C(=O)Nc1ccc(Cl)cc1 (stereo unspecified) | -14.1% | –
Cn1cc(/C=N/n2cnc3scc(-c4ccccc4)c3c2=O)c2ccccc21 | – | 8.91 µM (active)
Cc1nnc(NC(=O)CCC(=O)NCc2cccs2)s1 | -18% | –
CN1CCN(Cc2nc3cccc4c3c([n+]2[O-])-c2ccccc2-4)CC1 | – | 1.26 µM (active)
Cc1noc(C)c1-c1cc(N(C)C)ncn1 | – | 3.16 µM (active)

Structure (SMILES) | activity, negative = inhibition | AC50
CSc1ccc(S(=O)(=O)Nc2ccc3c4c(cccc24)CC3)cc1 | – | 25.1 µM (active)
Cc1ccccc1-c1cncnc1NCc1cccnc1 | – | 15.8 µM (active)
CCOc1[nH]n(-c2ccc(Cl)cc2)c(=O)c1C=Nc1ccc(Cl)cc1 | – | 2.82 µM (active)
CCN(CC)c1ccc(NC(=O)c2cnn(CC)c2)cc1 | -3.68% | –
COc1ccc(C(C)(C)C)cc1NC(=O)c1cncc(Br)c1 | – | 1 µM (active)
CC(=O)N(/N=C1\Sc2ccccc2C1=O)c1ccccc1 | – | 2.24 µM (active)
CS(=O)(=O)Nc1cccc(-c2nc(NCc3ccccc3)c3ccccc3n2)c1 | – | 2.51 µM (active)
N#Cc1ccc(CN2CCC3(CC2)CCN(S(=O)(=O)c2ccccc2)CC3)cc1 | -22.8% | –
Cc1c(NC(=O)C(Sc2ccccc2)c2ccccc2)cccc1[N+](=O)[O-] (stereo unspecified) | -9.98% | –
O=C1CN(c2nc(-c3ccccc3)c3cc(Br)ccc3n2)c2ccccc2N1 | – | 2.51 µM (active)
C[C@]1(c2ccccc2)O[C@@H]2C[C@@H]3[C@@H]4CCC5=CC(=O)C=C[C@@]5(C)[C@]4(F)[C@H](O)C[C@]3(C)[C@@]2(C(=O)CO)O1 | -16.4% [at 2.29 µM] | –
O=C(CSc1nc2ccc([N+](=O)[O-])cc2s1)c1ccc2ccccc2c1 | – | 3.16 µM (active)
CC12CCC(C(=O)O)(C/C1=N\O)C2(C)C (stereo unspecified) | -24.9% | –
CC(C)OCCCN1CN(S(=O)(=O)c2cccc(Cl)c2)c2nc3ccccc3nc21 | – | 14.1 µM (active)
CCNc1ncc2nc(-c3cc(F)cc(F)c3)c(=O)n(CCOC)c2n1 | – | 3.16 µM (active)
CCCC(c1cc(C(C)(C)C)c(O)cc1C)c1cc(C(C)(C)C)c(O)cc1C | -12.3% [at 2.29 µM] | –
O=Nc1c(-c2c(O)[nH]c3ccccc23)[nH]c2ccccc12 | – | 0.0316 µM (active)
O=C(O)/C=C\C(=O)N1Cc2cc3ccccc3nc2C1 | -16.3% [at 11.4 µM] | –
CC(C)CN1CCCC2(CCN(C(=O)c3cccc(F)c3)CC2)C1 | 7.46% | –
Cc1cc2c(c(=O)o1)[C@@H](O)[C@H]1O[C@@H]1C2=O | -3.99% [at 11.4 µM] | –
O=C(Nc1nnc(-c2ccc(Cl)cc2)o1)Nc1ccccc1Cl | – | 1.58 µM (active)
CC(C)(C)COS(=O)OCC(C)(C)C | -15.5% [at 11.4 µM] | –
O=C(N/N=C1/C[C@@H](O)[C@@H](O)[C@@H]2[C@H]3C(=O)N(c4ccc(F)cc4F)C(=O)[C@@H]3CC[C@H]12)OCc1ccccc1 | -2.59% [at 11.4 µM] | –
O=C(CSc1ccccc1)Nc1ccc(N2CCN(c3ccccc3)CC2)c(F)c1 | 11.6% | –

Structure (SMILES) | activity, negative = inhibition | AC50
Cc1cnc(CNc2nc(-c3ccoc3)nc3ccccc23)cn1 | – | 2 µM (active)
O=C(Cn1cnc([N+](=O)[O-])c1)NCc1ccc(F)cc1 | 2.97% | –
COc1ccccc1NC(=O)CN1CCN(C2c3ccccc3-c3ccccc32)CC1 | – | 15.8 µM (active)
CC1=NN(c2ccccc2)C(=O)/C1=C\c1c(C)[nH]n(-c2ccccc2)c1=O | 2.78% | –
CCN(c1ccccc1)S(=O)(=O)c1ccc(NC(=S)NC(=O)c2cccs2)cc1 | -24.5% | –
CCOC(=O)N1CCN(c2nc(-c3ccco3)cc(C(F)(F)F)n2)CC1 | – | 0.501 µM (active)
COCC(=O)N1CCC2(CC1)CN(c1ccccn1)C2 | -4.74% | –
Cc1cccc(CNc2cc(-c3cccc(C#N)c3)ncn2)c1 | – | 0.158 µM (active)
CO/N=C(\C(=O)N[C@@H]1C(=O)N2C(C(=O)[O-])=C(C[N+]3(C)CCCC3)CS[C@@H]12)c1csc(N)n1 | 0.691% [at 25.6 µM] | –
C[C@]1(C2CCCC2)Cc2cc(OCC(=O)O)c(Cl)c(Cl)c2C1=O | -14.8% | –
C=CCSc1nc2c(sc3nc(C)cc(C)c32)c(=O)[nH]1 | – | 1.12 µM (active)
C/C(CCN1CCCCc2nc(C)c(C)cc21)=N\OC[C@@H](O)[C@@H]1O[C@@H]2OC(C)(C)O[C@@H]2[C@H]1O | -3.55% [at 11.4 µM] | –
CN1CCN(/C=N/C2=C(C#N)C(c3ccccc3)C3=C(CC(C)(C)CC3=O)O2)CC1 (stereo unspecified) | -16.3% | –
O=C1Nc2ccccc2/C1=N/c1sc2c(c1C(=O)NCCc1ccccc1)CCCC2 | – | 2.51 µM (active)
Cc1onc(-c2c(Cl)cccc2Cl)c1C(=O)N1CCc2ccccc2C1 | -17.5% | –
O=C(Nc1cccc(C(F)(F)F)c1)c1ccc(Cn2cc(Br)cn2)o1 | – | 2 µM (active)
S=C(Nc1ccc2cn[nH]c2c1)Nc1ccc2cn[nH]c2c1 | – | 0.126 µM (active)
CC(=O)Nc1nc(NC(C)=O)c2[nH]c(CO)nc2n1 | -14.4% [at 11.4 µM] | –
O=C(Nc1nnc(C2CC2)s1)c1ccncc1 | – | 12.6 µM (active)
CCOC(=O)c1ccc(S(=O)(=O)N2CCN(C)CC2)cc1 | -6.34% | –
Cc1ccc(S(=O)(=O)N[C@@H](CCc2ccccc2)CC(=O)C(C)(C)C)cc1 | 2.3% [at 11.4 µM] | –
Cc1cnc(CNc2nc(-c3ccc4c(c3)OCO4)nc3ccccc23)cn1 | – | 2 µM (active)
COC(=O)c1ccccc1NC(=O)CSc1nnc(C(CO)NC(=O)c2ccccc2Cl)n1C (stereo unspecified) | 9.84% | –
CS(=O)(=O)N1CCC[C@@]2(CCN(C(=O)Nc3ccccc3)C2)C1 | -16.3% | –

Structure (SMILES) | activity, negative = inhibition | AC50
CC(NC(=O)OCc1ccccc1)C(=O)NCC1CCCO1 (stereo unspecified) | – | 12.6 µM (active)
CN(C)C(=O)c1ccc(-c2nccc(-n3ccnc3)n2)cc1 | – | 15.8 µM (active)
Cc1nc2cnc(Oc3cccc(Cl)c3)nc2n(CCC#N)c1=O | – | 15.8 µM (active)
CNCCc1ccccn1 | -3.65% [at 25.6 µM] | –
CCOC(=O)N1CCC(NC(=O)CS(=O)(=O)Cc2nc(-c3cccc(OC)c3)oc2C)CC1 | -39% | –
O=c1ccc(Oc2nc(N3CCOCC3)nc(N3CCOCC3)n2)n[nH]1 | 6.81% | –
CSC1=N/C(=C\c2ccc(Br)o2)C(=O)S1 | – | 3.55 µM (active)
CC1=NN(c2ccccc2)C(=O)C1C(=O)c1ccc(Cl)cc1 (stereo unspecified) | 1.73% | –
Cc1ccc(S(=O)(=O)O[C@H]2C[C@@H](C(C)(C)C)CC[C@@H]2c2ccccc2)cc1 | -22.8% [at 2.29 µM] | –
COC(=O)[C@H](Cc1ccccc1)NC(=O)[C@@H](C)CO | -9.35% [at 11.4 µM] | –
CC(=O)Nc1ccc(Cc2ccc3[nH]c(=O)cc(C)c3c2)cc1 | -17% [at 11.4 µM] | –
c1cn(-c2ncnc3ccc(-c4ccoc4)cc23)cn1 | – | 1.26 µM (active)
C[C@@]12CCC(=O)C=C1CC[C@H]1[C@@H]2[C@@H](O)C[C@]2(C)[C@@H]1CC[C@@]2(O)C(=O)COC(=O)C1CCCC1 | -13.3% [at 11.4 µM] | –
CCCOc1ccc(C(=O)NC(=S)Nc2nc3ccc(C)cc3s2)cc1 | -9.82% | –
Cc1noc(C)c1-c1cncnc1NC1CC1 | -12.4% | –
COCCCNC(=O)C1C2C=CC3(CN(Cc4ccc(C)cc4)C(=O)C13)O2 (stereo unspecified) | -1.32% | –
O=C(O)C1(Nc2ccc(Cl)cc2)CCCC1 | -2.69% [at 11.4 µM] | –
O=C1c2ccccc2CC[C@H]1CNCCc1ccc(O)cc1 | – | 20 µM (active)
c1ccc2nc(C3=NCCN3)cnc2c1 | – | 0.398 µM (active)
O=C(COC(=O)COc1ccccc1)Nc1ccc(OC(F)(F)F)cc1 | – | 20 µM (active)
Cc1ccc(C)n1C(Cc1ccccc1)C(=O)O (stereo unspecified) | 6.11% [at 11.4 µM] | –
CC(=O)OC[C@@H]1O[C@H](CCO/N=C(\C)CCC(=O)OC[C@@H]2O[C@H](C#Cc3ccccc3)C=C[C@@H]2Oc2ccc(C)cc2)C=C[C@@H]1OC(C)=O | -1.59% [at 11.4 µM] | –
Oc1ccc(Cl)cc1Cc1cc(Cl)cc(Cc2cc(Cl)ccc2O)c1O | -23.8% [at 2.29 µM] | –
CO[C@H]1COC(=O)[C@H]2CCCN2C(=O)C/C=C\[C@@H](C)[C@H](OC)COC(=O)[C@@H](OCc2ccccc2)/C=C\[C@@H]1C | -3.46% [at 11.4 µM] | –
